Screening data: PubChem BioAssay, The Scripps Research Institute Molecular Screening Center
In the library only some 3.4% were active in any assay of this set; here they are far more common.
ADAM10 inh = inhibitors of human ADAM10. recombinant ADAM10, EDANS/DABCYL FRET peptide cleavage, 3 h. inhibition, % at 7 µM. 370,000 compounds, 0.62% hits;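 active means inhibition above a per-campaign cutoff equal to the mean of compounds falling between control-based bounds plus 3 SD, cut at about 20% in these data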;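 further: 0% = DMSO wells while the 100% control is not disclosed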
PLC-beta3 inh = inhibitors of human phospholipase C beta3 | Q01970 | Purified PLC-beta3, fluorogenic substrate, fluorescence | inhibition, % at 12.2 µM | 370,000 compounds, 0.18% hits | AID 720704; in the data active means inhibition above about 11%;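 further: 0% = median of compound wells on plate and 100% = full blocker control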
PLC-gamma1 inh = blocks human PLC-gamma1 enzyme activity; P19174; purified PLC-gamma1, fluorogenic substrate, fluorescence; 370,000 compounds, 0.84% hits; inhibition, % at 12.2 µM; in the data active means inhibition above about 9.5%
KLK7 zymogen act = activators of human kallikrein-7 zymogen; purified proKLK7, EDANS-DABCYL substrate fluorescence; 100% is mature enzyme control, 0% vehicle; 370,000 compounds, 0.9% hits; AID 652039; activation, % at 7 µM;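 active means activation above the mean of all tested compounds plus 3 SD, computed per campaign excluding outliers beyond control limits, cut at about 13% in these data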
sPLA2-III inh = Blocks human group III sPLA2 activity. QFRET BODIPY PC-A2 liposome hydrolysis, fluorescence. inhibition, % at 12.2 µM. 370,000 compounds, 0.56% hits;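 active means inhibition above mean plus 3 SD of compounds lying within the high and low control bounds, cut at about 19% in these data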;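 further: 0% = median of test compound wells and 100% = no enzyme DMSO wells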
ADAM17 inh = inhibits human ADAM17 | AID 720648 | P78536 | inhibition, % at 6.95 µM | 370,000 compounds, 0.83% hits | recombinant ADAM17, EDANS/DABCYL FRET peptide cleavage;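 active means inhibition above the mean of compounds lying between control limits plus 3 SD, set per campaign, cut at about 8.5% in these data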;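 further: 0% = DMSO-only wells as the low control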
ADAM10 confirm = human ADAM10 inhibition, confirmation. shares compounds with ADAM10 inh. ADAM10 QFRET peptide cleavage, EDANS fluorescence. inhibition, % at 6.95 µM. 2,100 compounds, 1% hits;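 active means inhibition above about 20% chosen separately for each screening run, limit read from the data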;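 further: 0% = DMSO wells and 100% = marimastat wells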
ADAM17 counter = ADAM17 inhibition, counter-screen for ADAM10 exosite hits | shares compounds with ADAM10 inh | ADAM17 QFRET peptide cleavage, EDANS fluorescence | inhibition, % at 6.95 µM | 2,100 compounds, 0.5% hits | AID 743214;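 active means mean triplicate inhibition above the solvent-only control wells' mean plus 3 SD, cut at about 12% in these data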;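 further: 0% = DMSO wells and 100% = marimastat wells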
The depositor's hits bear a star; x = no result shown.

SMILES | ADAM10 inh | PLC-beta3 inh | PLC-gamma1 inh | KLK7 zymogen act | sPLA2-III inh | ADAM17 inh | ADAM10 confirm | ADAM17 counter
O=S1(=O)CC(N2CCC(c3ccccc3)CC2)CN1Cc1cn(Cc2ccc(C(F)(F)F)cc2)nn1 (stereo not drawn) | -10 | -1 | -2 | 1 | -4 | -2 | x | x
COc1ccc(S(=O)(=O)N2CCCC(C(=O)Nc3ccc(OC)c(OC)c3)C2)cc1 (stereo not drawn) | 4 | 2 | 1 | 0 | -9 | -5 | x | x
COc1ccc(C2=Nn3c(nnc3C3CCCCC3)SC2)cc1 | 1 | 0 | 1 | 0 | -3 | 1 | x | x
COc1ccc(-n2c(SCC(=O)Nc3cc(C)c(NC(=O)c4ccccc4)cc3OC)nnc2-c2cccnc2)cc1 | 0 | 5 | -1 | 0 | -5 | -1 | x | x
CCOC(=O)C1=C(C)NC(C)=C(C(=O)OCC)C1c1ccncc1 | -498 | -222 | -168 | 2 | 8 | -137 | x | x
CSc1ccc(CSCC(=O)N2CCN(S(=O)(=O)c3ccc(C)cc3C)CC2)cc1 | 24* | -8 | -1 | 0 | -15 | 5 | 3 | 2
NS(=O)(=O)c1ccc(CCNC(=O)c2cc(-c3cc(Cl)ccc3O)n[nH]2)cc1 | 23* | -2 | 3 | 0 | -19 | 2 | 2 | 2
O=C(CCn1c(=O)oc2ccccc21)N1CCN(c2ccccc2F)CC1 | -4 | -3 | -6 | 1 | 1 | -7 | x | x
Cn1cccc1Cc1nnc(SCC(=O)Nc2ccccc2)n1-c1ccc(F)cc1 | 79* | -10 | -7 | 1 | -28 | -1 | 2 | 0
CCC1Sc2ccc(S(=O)(=O)CCC(=O)Nc3c(Cl)cc(OC)cc3OC)cc2NC1=O (stereo not drawn) | 20* | -6 | 5 | 0 | -32 | 6 | 0 | 0
O=C(Nc1cc(Cl)ccc1-n1cncn1)c1cccc(S(=O)(=O)N2CCOCC2)c1 | 93* | -2 | 0 | -1 | -6 | -5 | -1 | 0
O=C(CC1SC(=Nc2ccccc2)N(Cc2ccccn2)C1=O)Nc1ccc(Br)cc1 (stereo not drawn) | 22* | -8 | -3 | 1 | -15 | 7 | 11 | 4
CC(C)(C)OC(=O)N1O[C@H]2C=C[C@@H]1C2 | -2 | 5 | 0 | 0 | 2 | -3 | x | x
Cn1cccc1/C=N/NC(=O)c1cc2ccccc2cc1O | 23* | -87 | -48 | -3 | 3 | 1 | 8 | 5
O=C(Nc1ccccc1)c1ccccc1Oc1ccc(C(F)(F)F)cc1[N+](=O)[O-] | 21* | 1 | 7 | 1 | -17 | -5 | 4 | 1
Cc1cccc(NC(=O)c2cc3c(s2)-c2c(C)cccc2OC3)n1 | -104 | -78 | -48 | -17 | 2 | -32 | x | x
Cc1ccc(NS(=O)(=O)c2ccc(OCC(=O)Nc3cccc([N+](=O)[O-])c3)c(C)c2)cc1 | 23* | 0 | 1 | 0 | -66 | 3 | 7 | 3
O=C(NCc1ccccc1)[C@@H]1CCCN1C(=O)[C@H]1CCCN1C(=O)c1c(F)cccc1F | -1 | -1 | 3 | 0 | 17 | -2 | x | x
C/C(Cl)=C/Cn1c(SCC(C)C)nc2c1c(=O)[nH]c(=O)n2C | 2 | 1 | 4 | 0 | 1 | 0 | x | x
CCCc1c(Cc2cccc(F)c2)ncn1CCc1ccccc1OC | 46* | 2 | 3 | 0 | -3 | -1 | 1 | 1
O=C(Cc1ccc(Cl)cc1)NCCc1cnc[nH]1 | -4 | 4 | 3 | 1 | 1 | -1 | x | x
CCc1ccccc1N(CC(=O)NCc1ccco1)C(=O)CCC(=O)Nc1nccs1 | 88* | -5 | 1 | 0 | -3 | -7 | 1 | -1
Cc1ccc(Nc2c([N+](=O)[O-])cc(C(=O)N3CC(=O)Nc4ccccc43)cc2[N+](=O)[O-])c(C)c1 | 20* | 1 | 2 | 0 | 16 | 3 | 7 | 2
CCOC(=O)C(Cc1ccnc2ccccc12)=NO | 20* | 4 | 1 | 0 | -22 | 1 | -1 | -1
COc1ccc(S(=O)(=O)NC(C)C(=O)Nc2cccc(C(C)=O)c2)cc1 (stereo not drawn) | 31* | 0 | 4 | 0 | -7 | 6 | 0 | 1
SMILES | ADAM10 inh | PLC-beta3 inh | PLC-gamma1 inh | KLK7 zymogen act | sPLA2-III inh | ADAM17 inh | ADAM10 confirm | ADAM17 counter
Cc1nc(-c2cccc(NC(=O)c3cccs3)c2)cs1 | 4 | 2 | -1 | 0 | -9 | -1 | x | x
Cc1ccccc1NC(=S)N1CCN(c2ccccc2)CC1 | -4 | -6 | -2 | -1 | 6 | 0 | x | x
O=C(Nc1nc(-c2cccs2)cs1)c1ccc(S(=O)(=O)N2CCCC2)cc1 | 9 | -49 | -39 | 2 | -27 | 8 | x | x
O=S(=O)(c1cccc(C(F)(F)F)c1)N1CCC(CO)(CCCc2ccccc2)CC1 | 22* | -10 | -1 | 0 | -13 | 8 | 1 | 1
COc1ccc(NC(=O)c2ccc3c(c2)S(=O)(=O)N=C2CCCCCN23)cc1S(N)(=O)=O | -3 | -5 | 1 | 0 | 11 | -3 | x | x
CCOc1ccc(/C=N/NC(=O)Cc2csc(Nc3cccc(C(F)(F)F)c3)n2)c(OCC)c1 | 20* | -3 | -4 | -2 | -27 | 8 | 12 | 3
Cc1ccc(S(=O)(=O)NC2=C(N3CCN(Cc4ccccc4)CC3)C(=O)c3ccccc3C2=O)cc1 | -5 | 4 | -1 | 0 | 5 | 0 | x | x
O=C(NCc1ccc(OC(F)(F)F)cc1)c1cc(-c2ccccc2)nn1CC1CC(c2cccnc2)=NO1 (stereo not drawn) | 20* | 6 | 3 | 1 | -16 | 6 | 0 | 1
O=C(CSc1nc(=O)n(CCCN2CCOCC2)c2c1CCC2)Nc1ccccc1F | 80* | -5 | -4 | 1 | 19 | -1 | 0 | 0
Cc1ccc(/C=N/NC(=O)Cc2ccc(Cl)cc2)s1 | -2 | -9 | 1 | -1 | -5 | -1 | x | x
